Assay outcomes (PubChem BioAssay)
Rows were chosen to be rich in hits. Some 2.6% of all compounds tested hit in one or more screens of this group.
TWEAK-Fn14 inh: inhibitors of TWEAK-Fn14 signaling, primary screen, luciferase reporter cells, uHTS; TWEAK-stimulated Fn14 reporter cells, luciferase luminescence, 8 h; inhibition, % at 10 µM; 2% of 360,000 active; AID 1159606, 2016; in the data active means inhibition above about 50%
LGR2 inh: inhibitors of bursicon-induced LGR2 CRE-luciferase signal, primary screen, cell-based, HEK293, CRE-luciferase reporter, bursicon stimulation; Drosophila bursicon receptor LGR2 (rickets); bursicon-stimulated, 4 h; inhibition, % at 9.99 µM; 0.35% of 380,000 active; AID 720647, 2013;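 active means drop in luminescence signal, shown as inhibition above about 50% in the replicate tests, limit read from the data, passing the limit was not always enough; inconclusive means probably only some replicates passing the limit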;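 further: agonist challenge used bursicon conditioned medium at about half maximal strength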
TROY NFkB inh: inhibitors of TROY-driven NF-kB signaling, primary screen, Q293 LMP1-TROYcd cells, NF-kB luciferase, uHTS | inhibition, % at 10 µM | 0.98% of 360,000 active | Q293 LMP1-TROYcd NF-kB luciferase reporter, 4 h;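 active means compounds whose plate-normalised and pattern-corrected inhibition of the luciferase reporter signal at the single screening dose is 50% or more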
EBV LMP1 NFkB: EBV LMP1-driven NF-kappaB luciferase reporter inhibitors, primary screen, cell-based, luminescence, single point | inhibition, % at 12.5 µM | AID 504558, 2011 | LMP1-induced NF-kappaB luciferase reporter cells | 0.69% of 350,000 active; in the data active means inhibition above about 41%; inconclusive means no clear call, values can overlap the other calls;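 further: 0% = neutral control wells and 100% = reference inhibitor control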
aDG glyco up: activators of alpha-DG glycosylation, primary screen, uHTS, Pro5-aDG cells, AlphaScreen. activation, % at 10 µM. alpha-DG glycosylation AlphaScreen (IIH6); 0% Pro5, 100% B10-LARGE cell signal. 0.22% of 360,000 active;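 active means activation of at least 8% versus controls, or a plate z-score of at least 8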;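 further: Pro5 are CHO cells carrying HIG-tagged alpha-DG that lacks glycosylation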
HSP90 inh: HSP90 inhibitors, primary screen, cell lysate, luminescence; Rabbit reticulocyte lysate, luciferase refolding luminescence, 3 h; Heat shock protein HSP 90 (rabbit reticulocyte lysate; luciferase refolding); 0.91% of 290,000 active; inhibition, % at 5.6 µM;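 active means inhibition above the screen-wide mean plus 3 SD, computed separately per campaign, cut at about 16% in these data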;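 further: 0% = DMSO wells and 100% = 60 µM geldanamycin wells; inhibitors lower the luminescence because luciferase stays unfolded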
HSP90 confirm: HSP90 inhibitors, confirmation, cell lysate, luminescence; shares compounds with HSP90 inh; rabbit reticulocyte lysate, luciferase refolding luminescence, 3 h; inhibition, % at 5.9 µM; 64% of 2,300 active; in the data active means inhibition above about 18%;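 further: 0% = vehicle wells and 100% = reference inhibitor wells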
luciferase ctr: firefly luciferase inhibitors, HSP90 counter-screen, confirmation, artefact control for HSP90 inhibitor project, biochemical, luminescence, triplicate | shares compounds with HSP90 inh | purified native firefly luciferase | inhibition, % at 5.9 µM | 48% of 2,300 active | AID 1847, 2009;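 active means inhibition above the mean inhibition of all tested sample wells plus 3 SD, cut at about 10% in these data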;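 further: 0% = DMSO with luciferase and 100% = wells lacking luciferase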
Target sequence (P08659 whole entry, looked up): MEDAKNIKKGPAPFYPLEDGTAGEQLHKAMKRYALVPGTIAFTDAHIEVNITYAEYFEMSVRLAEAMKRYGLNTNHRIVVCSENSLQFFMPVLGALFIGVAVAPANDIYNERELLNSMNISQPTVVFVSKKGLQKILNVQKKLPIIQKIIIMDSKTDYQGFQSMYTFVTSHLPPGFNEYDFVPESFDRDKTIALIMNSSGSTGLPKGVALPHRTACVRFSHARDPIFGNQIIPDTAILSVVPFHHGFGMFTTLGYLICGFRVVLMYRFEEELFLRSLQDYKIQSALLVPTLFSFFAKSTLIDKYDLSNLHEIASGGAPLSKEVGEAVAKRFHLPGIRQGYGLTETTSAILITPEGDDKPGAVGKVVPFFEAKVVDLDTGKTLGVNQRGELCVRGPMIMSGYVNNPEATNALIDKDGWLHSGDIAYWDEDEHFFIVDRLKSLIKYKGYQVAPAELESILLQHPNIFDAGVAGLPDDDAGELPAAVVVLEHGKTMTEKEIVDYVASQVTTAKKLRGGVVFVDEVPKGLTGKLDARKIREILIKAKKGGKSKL
The depositor's hits bear a star.

Results for COCCNC(=O)C(=O)NCCN1CCNCC1 ?
TWEAK-Fn14 inh: 10.7; LGR2 inh: 23.5; TROY NFkB inh: -2.5; EBV LMP1 NFkB: 4.0; aDG glyco up: 0.2; HSP90 inh: 34.1*; HSP90 confirm: -1.7; luciferase ctr: -7.7

Results for CCCNC1=C(N(C(C)=O)c2cccc(F)c2)C(=O)c2ccccc2C1=O ?
TWEAK-Fn14 inh: 78.8*; LGR2 inh: 12.0; TROY NFkB inh: 18.1; EBV LMP1 NFkB: 10.0; aDG glyco up: 2.0; HSP90 inh: 82.0*; HSP90 confirm: -4.9; luciferase ctr: -11.2

Results for NC(=S)N/N=C/c1cn(-c2ccccc2)nc1-c1cccnc1 ?
TWEAK-Fn14 inh: -4.9; LGR2 inh: 4.4; TROY NFkB inh: -30.4; EBV LMP1 NFkB: 9.3; aDG glyco up: 0.3; HSP90 inh: 30.2*; HSP90 confirm: 1.3; luciferase ctr: -7.5

What do the screens show for `Cc1ccc(-n2nc3cc(C)c(N)cc3n2)cc1`?
TWEAK-Fn14 inh: -14.1; TROY NFkB inh: -31.6; EBV LMP1 NFkB: -14.8; aDG glyco up: 0.7; HSP90 inh: 1.8

What do the screens show for `CCCNC(=O)Nc1ccc2c(c1)OC[C@H](C)N(C(=O)C1CCOCC1)C[C@H](C)[C@@H](OC)CN(C)C2=O`?
LGR2 inh: -10.8

What do the screens show for `COCC(C)n1c(SCC(=O)NC2CCCCC2)nc2ccccc2c1=O` (configuration not stated)?
TWEAK-Fn14 inh: -3.7; LGR2 inh: 2.6; TROY NFkB inh: 13.7; EBV LMP1 NFkB: 4.2; aDG glyco up: -0.1

How did C[C@H]1CN([C@@H](C)CO)C(=O)c2cc(C#CC3CC3)cnc2O[C@H]1CN(C)C(=O)Nc1ccccc1 do in these assays?
LGR2 inh: -12.4

Results for CCCc1cc(=O)oc2cc(OCC(=O)NCC3CCC(C(=O)O)CC3)ccc12 (configuration not stated) ?
TWEAK-Fn14 inh: -4.5; LGR2 inh: 12.1; TROY NFkB inh: -1.1; EBV LMP1 NFkB: 1.5; aDG glyco up: -0.4; HSP90 inh: 24.6*; HSP90 confirm: -0.3; luciferase ctr: -5.3

How did CC(C)C(=O)Nc1nc2c(ncn2C2CC(O)C(CO)O2)c(=O)[nH]1 (configuration not stated) do in these assays?
TWEAK-Fn14 inh: -14.0; LGR2 inh: 3.4; TROY NFkB inh: 6.0; EBV LMP1 NFkB: -0.8; aDG glyco up: 0.5; HSP90 inh: 34.1*; HSP90 confirm: 4.4; luciferase ctr: -0.7

How did CC(C)NC(=O)N(C)C[C@@H]1Oc2ncc(-c3ccccc3F)cc2C(=O)N([C@H](C)CO)C[C@@H]1C do in these assays?
LGR2 inh: -20.8

How did COc1cc(C(=O)NC(=S)Nc2ccc(Cc3ccncc3)cc2)cc(OC)c1OC do in these assays?
TWEAK-Fn14 inh: 13.3; LGR2 inh: -7.5; TROY NFkB inh: 26.5; EBV LMP1 NFkB: 14.6; aDG glyco up: 0.5; HSP90 inh: 6.2

What do the screens show for `O=C(c1cccnc1)N1CC2(C1)[C@@H](c1ccccc1)[C@@H](CO)N2C(=O)c1cccnc1`?
LGR2 inh: -8.4

Results for CCCC(CCC(=O)NC1CCCCC1)C(=O)O (configuration not stated) ?
TWEAK-Fn14 inh: -0.4; TROY NFkB inh: -4.9; EBV LMP1 NFkB: -0.1; aDG glyco up: 0.0; HSP90 inh: 4.3

How did CC(C)NC(=O)Nc1ccc2c(c1)C(=O)N([C@@H](C)CO)C[C@@H](C)[C@H](CN(C)C)O2 do in these assays?
LGR2 inh: 21.2

Results for C[C@@H]1CN([C@H](C)CO)C(=O)c2cc(NS(=O)(=O)c3cn(C)cn3)ccc2O[C@@H](C)CCCCO[C@@H]1CN(C)S(=O)(=O)c1cn(C)cn1 ?
LGR2 inh: 6.8

What do the screens show for `Cc1c(C(=O)O)cccc1-c1ccc(/C=C2/NC(=O)N(c3ccccc3)C2=O)o1`?
TWEAK-Fn14 inh: -10.6; LGR2 inh: -50.8; TROY NFkB inh: -20.6; EBV LMP1 NFkB: -14.3; aDG glyco up: 0.7; HSP90 inh: 33.2*; HSP90 confirm: 28.1*; luciferase ctr: -19.7

How did CC(C)(C)C(=O)Nc1sc2c(c1C#N)CCC2 do in these assays?
TWEAK-Fn14 inh: -1.3; LGR2 inh: -9.1; TROY NFkB inh: -3.1; EBV LMP1 NFkB: -0.3; aDG glyco up: 0.1; HSP90 inh: -2.6

What do the screens show for `COc1ccc(-c2nnc(OC)c3ccccc23)cc1`?
TWEAK-Fn14 inh: -16.5; LGR2 inh: -13.4; TROY NFkB inh: 21.6; EBV LMP1 NFkB: -6.8; aDG glyco up: -0.1; HSP90 inh: -1.3

Results for C[C@H](O)C#Cc1ccc([C@@H]2[C@@H](CO)N3CCCCN(C(=O)c4ccncc4)C[C@H]23)cc1 ?
LGR2 inh: 2.7

What do the screens show for `O=C(O)c1cccc(NC(=S)NC(=O)c2ccc3ccccc3c2)c1`?
TWEAK-Fn14 inh: 19.8; LGR2 inh: -37.6; TROY NFkB inh: -30.8; EBV LMP1 NFkB: 7.6; aDG glyco up: 0.2; HSP90 inh: 64.2*; HSP90 confirm: 71.0*; luciferase ctr: 48.6*

What do the screens show for `CC(=O)Nc1ccc(S(=O)(=O)Nc2nc3ccccc3nc2N2CCc3ccccc3C2)cc1`?
TWEAK-Fn14 inh: 14.7; LGR2 inh: -92.3; TROY NFkB inh: -12.8; EBV LMP1 NFkB: -9.0; aDG glyco up: -0.1; HSP90 inh: -0.2

What do the screens show for `CC(C)(C)OC(=O)N1Cc2ccccc2C[C@H]1C(=O)NCC(=O)Nc1ccc2c(c1)OCCO2`?
TWEAK-Fn14 inh: 96.2*; LGR2 inh: 29.3; TROY NFkB inh: 82.3*; EBV LMP1 NFkB: 44.0*; aDG glyco up: 0.1; HSP90 inh: 32.3*; HSP90 confirm: 52.2*; luciferase ctr: 69.2*

How did N#Cc1ccccc1NC(=O)CSc1nnc(-c2ccccc2)n1-c1ccccc1 do in these assays?
TWEAK-Fn14 inh: 13.0; TROY NFkB inh: -14.2; EBV LMP1 NFkB: -4.5; aDG glyco up: 0.3; HSP90 inh: 1.2

Results for COC(=O)c1ccc(N/C=C/C(=O)c2ccccc2)cc1 ?
TWEAK-Fn14 inh: 50.6*; LGR2 inh: -37.1; TROY NFkB inh: -20.6; EBV LMP1 NFkB: -11.6; aDG glyco up: -0.1; HSP90 inh: 20.7*; HSP90 confirm: 51.8*; luciferase ctr: 3.4

Results for Cc1ccc2nc(-c3ccccc3)cn2c1 ?
TWEAK-Fn14 inh: 105.4*; TROY NFkB inh: 85.5*; EBV LMP1 NFkB: 72.5*; aDG glyco up: 0.1; HSP90 inh: 85.9*; HSP90 confirm: 91.8*; luciferase ctr: 83.0*
